An excerpt weighted towards active compounds, which were near 21% of everything screened.
Pf growth 48h = P. falciparum growth inhibition at 48 hours (one generation) | AID 504832 | P. falciparum luciferase growth in erythrocytes, 48 h | 310,000 compounds, 5.9% hits | Potency, µM (doses to about 28.7 µM), inactives show at the top dose activity change, negative = inhibition, actives largely listed as inhibitors; active = well fitted inhibition curve with a large enough effect; inconclusive = small, poorly fitted or top-dose-only effect, or another doubt; inactive = no such curve, though single readings can be large or run the other way; note: potency is the fitted concentration of half-maximal effect; % is set by controls: 0 for no effect and ±100 for the full control effect
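Luminescence readout; reporter = integrated firefly luciferase in P. falciparum. RBC culture at 2% hematocrit, 0.1% parasitemia final, 37 C/5% CO2; decreased signal taken as growth inhibition.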
NS1 inh = inhibitors of influenza NS1 protein function; Potency, µM (highest dose often 46.1 µM), without a hit: at the top dose activity, positive = more growth; AID 2326; 270,000 compounds, 0.4% hits; note: potency is the fitted concentration of half-maximal effect; actives are rising curves; nearly all actives have a fitted effect of over 50% in size
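OD600 was taken as the measure of yeast growth restored by compound in an NS1-expressing S. cerevisiae strain. Cells had been washed out of glucose medium and diluted 1:100 into galactose -URA medium, pH 6.0.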
CHX counter = affects cycloheximide protein synthesis inhibition readout, counter-screen; cell reporter, cycloheximide protein synthesis inhibition counterscreen; max response, %; 300,000 compounds, 12% hits; AID 2314; in the data active = max response mostly above about 13%, no sharp cut-off; inactive = mostly below about 14%; note: read at 38.3 µM for the half of the compounds with a filed dose; 0% is about no effect
SARS PLpro yeast = inhibitors of SARS-CoV papain-like protease in yeast; 330,000 compounds, 0.19% hits; Potency, µM (highest dose often 32.9 µM), without a hit: top-dose activity, positive = growth rescue, usual class: activators; S. cerevisiae expressing SARS-CoV PLpro, growth rescue; note: potency is the fitted concentration of half-maximal effect; 0% is about no effect; nearly all actives have a fitted effect of over 55% in size
Pf growth 96h = P. falciparum growth inhibition at 96 hours; Potency, µM (highest dose often 28.7 µM), without a hit: at the top dose activity change, negative = inhibition, hits mostly inhibitors; P. falciparum luciferase reporter growth, 96 h; 320,000 compounds, 6.9% hits; active = well fitted inhibition curve with a large enough effect; inconclusive = small, poorly fitted or top-dose-only effect, or another doubt; inactive = no such curve, though single readings can be large or run the other way; note: potency is the fitted concentration of half-maximal effect; % is set by controls: 0 for no effect and ±100 for the full control effect
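Luminescence readout: decreased luciferase signal marks inhibited growth of reporter-expressing P. falciparum in infected red cells (2% hematocrit, 0.05% parasitemia final), exposed to compound two generations (96 h, 37 C, 5% CO2).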
Shiga toxin inh = inhibitors of Shiga toxin in Vero cells | Vero cells, Shiga toxin protein synthesis inhibition reporter | 290,000 compounds, 9.2% hits | inhibition, % at 38.7 µM; in the data active = inhibition mostly above about 28%, no sharp cut-off; inactive = mostly below about 43%; note: 0% is about no effect
Numbers without * were called inactive; i = inactive; ? = inconclusive; . = no result shown; [ ] = remark or other dose. Unless noted, calls come from the whole dose curve.

SMILES | Pf growth 48h | NS1 inh | CHX counter | SARS PLpro yeast | Pf growth 96h | Shiga toxin inh
O=C(COC(=O)/C=C/c1ccc([N+](=O)[O-])cc1)NC(c1ccccc1)c1ccccc1 | 7% | 12% | 1 | 7% | 47% | -9
CCNc1nc(NCC)n2c(SCC(=O)N(CC)C3CCCCC3)nnc2n1 | ? | 2% | -2 | 6% | 7.4µM* | -9
CNC(=S)Nc1cccc(S(=O)(=O)NC2=NCCC2)c1 | 11% | . | 0 | 3% | 14% | 3
Cc1ccc(OCc2nc(C#N)c(NCc3ccc4c(c3)OCO4)o2)cc1 | -15% | -61% | 11 | -10% | 12% | -15
Cc1ccc(C)c(C(=O)COc2ccccc2[N+](=O)[O-])c1 | -2% | -7% | 36* | 11% | 35% | 26*
Cc1cccc(NS(=O)(=O)c2ccc(C)c(C(=O)NCC(c3ccco3)N3CCCCC3)c2)c1 (stereo not drawn) | 13µM* | . | . | -2% | ? | .
CCOC(=O)c1c(NC(=O)C(Sc2ccccc2)c2ccccc2)sc(C(=O)N(C)C)c1C (stereo not drawn) | 3.3µM* | ? | 1 | ? | ? | -7
Cc1cc(C)c(NC(=O)c2ccc(CNS(=O)(=O)c3cc(C(F)(F)F)ccc3Cl)cc2)c(C)c1 | 19% | 24% | 2 | 6% | 22% | -11
Cc1ccc(C)c(S(=O)(=O)N2CCCOC2CNC(=O)C(=O)NCCCN2CCOCC2)c1 (stereo not drawn) | -2% | 1% | -3 | 3% | 3% | -8
C#CCOCCOCCOCCNc1nc(N2CCN(C(=O)[C@H]([C@@H](C)CC)n3cc([C@@H](N)CC(C)C)nn3)CC2)nc(N2CCN(C(=O)[C@H](Cc3ccc(O)cc3)n3cc([C@@H](N)C(C)CC)nn3)CC2)n1 (stereo partly drawn) | 5.2µM* | 0% | -3 | -1% | 5.2µM* | -22
CC(=O)c1cn(CCOc2ccc(F)cc2)c2ccccc12 | ? | -40% | 12* | -1% | ? | .
CN(C)S(=O)(=O)c1cccc(C(=O)Nc2ccc3c(c2)CCC3)c1 | 273% | 4% | 43* | -1% | 395% | 106*
Cc1cccc(OCCCC(=O)N2CCCc3ccccc32)c1C | . | 1% | 28* | -7% | ? | 10
NNC(=O)c1ccc(COc2ccc3ccccc3c2)cc1 | ? | -36% | 35* | 0% | ? | 45*
CCC1CCCCN1C(=O)CCc1nnc(Cc2cc(OC)ccc2OC)o1 (stereo not drawn) | -22% | -1% | 54* | 0% | -7% | 93*
CNc1nc(Cl)nc(NC(C)(C)C)n1 | 10% | 12% | 1 | 2% | 36% | -3
COCCCNCCCOc1ccc(C(C)(C)c2ccccc2)cc1 | ? | -10% | -4 | 14% | 29% | -10
O=C(Nc1ccccc1)c1ccc(N2CCN(c3ccccc3)CC2)c(S(=O)(=O)N2CCOCC2)c1 | . | 20% | -5 | -2% | 4.1µM* | -16
CC(C(=O)Nc1ccccc1-c1ccccc1)N1CCN(S(=O)(=O)c2ccccc2)CC1 (stereo not drawn) | 6.6µM* | -17% | -3 | 5% | 9.3µM* | -7
CS(=O)(=O)c1ccc(Cl)c(NC(=O)CCN2C(=O)NC3(CCCC3)C2=O)c1 | . | . | . | -11% | . | .
O=C(c1ccccc1)N1CCc2ccccc21 | 11% | ? | 19 | -2% | . | 20
COc1ccc(-c2c3c(=O)n(C)c(=O)n(C)c3cn2-c2cc(OC)ccc2OC)cc1 | 13µM* | -38% | 14 | 0% | -4%[5.75 µM] | -12
N#CC1=C(N)Oc2cc(N)ccc2C1c1ccccc1F (stereo not drawn) | -13%[0.00184 µM] | 7% | -2 | -2% | 22% | -11
COc1cccc(C(=O)OCC(=O)N2CCc3ccccc3C2)c1 | . | . | . | -12% | . | .
Cc1cc(C)c(NC(=O)CN(CC(=O)O)CC(=O)O)c(C)c1Br | -23% | . | . | . | 3.4µM* | .
SMILES | Pf growth 48h | NS1 inh | CHX counter | SARS PLpro yeast | Pf growth 96h | Shiga toxin inh
COC(=O)[C@@]12CCCN1[C@H](c1ccc(-c3ccc(OC)cc3)c(OC)c1)[C@@H]1C(=O)N(C)C(=O)[C@@H]12 | 13µM* | . | . | 2% | 12µM* | .
O=C(COC(=O)C1CC(=O)N(Cc2ccco2)C1)c1ccc(OC(=O)c2ccccc2)cc1 (stereo not drawn) | -24% | -11% | 33* | -17% | ? | 72*
O=C(NNC(=O)C1CCN(S(=O)(=O)c2ccccc2)CC1)c1ccccc1O | -5% | 4% | -3 | ? | ? | -5
Cc1ccc2sc(N(CCCN(C)C)C(=O)CN3C(=O)c4ccccc4C3=O)nc2c1C | -21% | . | -4 | 0% | 27% | -9
Cc1cccc(OCC(=O)Nc2cc(S(=O)(=O)N3CCOCC3)ccc2N2CCCC2)c1C | 4.1µM* | . | . | -2% | 7.4µM* | .
COc1cc(C2CC(=O)c3cnc(N4CCN(Cc5ccccc5)CC4)nc3C2)cc(OC)c1OC (stereo not drawn) | 9.3µM* | -42% | 6 | 4% | -13% | 6
CCc1nonc1NC(=O)c1oc2cc(C)c(Cl)cc2c1C | 38% | 7% | 6 | 7% | 15% | 9
COc1ccc(Nc2nc(N)c([N+](=O)[O-])c(N3CCCC3)n2)cc1 | ? | -7% | 17* | -2% | 13µM* | -9
CCOc1ccc(Br)cc1CNc1ccc2c(c1)OCCO2 | -21% | -2% | 23* | -1% | -8% | 43
O=C(COC(=O)CCC1CCCC1)Nc1ccccc1Br | 16% | . | . | 3% | 17% | .
CCCCCC(=O)Nc1nc2ccccc2[nH]1 | 345% | 3% | 32* | 11% | 95% | 62*
Cc1ccc(-c2csc(NC(=O)C[n+]3cc(-c4ccccc4)n4c3CCC4)n2)cc1 | ? | -5% | 1 | -3% | ? | 10
Cn1ccnc1SCC(=O)Nc1cccc(O)c1 | 60% | 11% | 21* | 3% | . | 58
Cc1cc(OCC(=O)N2CCOCC2)ccc1NC(=O)c1ccccc1C | 41% | 16% | 21* | -1% | 18% | 19
O=C(CCCNS(=O)(=O)c1cccs1)N1CCN(c2ccc(F)cc2)CC1 | -15% | -12% | 1 | -5% | -3% | -7
COc1cccc(CN2CCN(Cc3ccc(O)c(OC)c3)CC2CCO)c1 (stereo not drawn) | 5% | 5% | -2 | 0% | 10% | 24
O=C(Cc1ccccc1)Nc1ccc2c(c1)CCC2 | 145% | . | 39* | -2% | 35% | 105*
COc1cccc(-c2nc(-c3ccccc3)c(-c3ccccc3)[nH]2)c1OCC(=O)O | ? | ? | -1 | 6% | 183% | -4
COc1ccc(C(=O)NCC(=O)N2CCCC(C(F)(F)F)C2)cc1OC (stereo not drawn) | 0% | . | . | -2% | ? | .
CCC(C)Sc1ccc([C@H]2N[C@@](CC(C)C)(C(=O)OC)[C@H]3C(=O)N(C)C(=O)[C@@H]23)cc1 (stereo partly drawn) | ? | . | . | -9% | ? | .
COc1cc(-c2[o+]c3cc(O)cc(O)c3cc2O)cc(O)c1O | . | 3% | . | . | . | .
COc1ccc(NC(=O)CSc2nc3[nH]ncc3c(=O)[nH]2)c(OC)c1 | -4% | . | . | . | -13% | .
Cn1c2c(c(=O)n(C)c1=O)C(c1cc3c(cc1Br)OCO3)CC(=O)N2 (stereo not drawn) | 21% | -9% | 3 | -3% | 9.3µM* | 4
Cn1c(=O)c2c(nc(NC3CCCCC3)n2CC(O)COc2ccccc2)n(C)c1=O (stereo not drawn) | 10µM* | -35% | -3 | 2% | 14% | -16
Cc1ccccc1N=CC1=C(O)c2ccccc2C1=O | 134% | -2% | 35* | -3% | -2% | 42
CCN1CCN(C(=S)Nc2ccc3nc(N4CCN(CC)CC4)cc(C)c3c2)CC1 | 6.6µM* | 21% | 10 | 9% | 0% | -13
